Measurements published in PubChem BioAssay AID624297 (National Center for Advancing Translational Sciences (NCATS), 2012).
Out of some 340,000 compounds screened, about 6,200 (1.8%) were called active. Not shown: some 10% with an inconclusive outcome. Calls follow the shape of the dose curve; as a rule, active = well fitted activation curve with a large enough effect; inconclusive = small, poorly fitted or top-dose-only effect; inactive = no such curve, though single readings can be large or run the other way. For the sample, actives were picked, then their nearest neighbours and some compounds at random.

experiment: A quantitative high throughput screen for small molecules that induce DNA re-replication in SW480 colon adenocarcinoma cells.; also: nearly all actives have a fitted effect of over 55% in size; as to re-replication activation: % of control where 0% means no effect; settings: Hoechst DNA content imaging, 48 h; series mostly up to 46.1 µM; re-replication activation: at the top concentration
From the text: H Molecular Libraries Probe Production Network [MLPCN] NIH Chemical Genomics Center [NCGC] MLPCN Grant: Fast Track K99 CA136555 Assay Provider: Melvin DePamphilis, NICHD, NIH Assay Overview Eukaryotic cells normally restrict genome duplication to once per cell division. When this process is aberrant, DNA re-replication occurs when cells reinitiate DNA replication before the first round of replication is complete. DNA re-replication induces the DNA damage response, arrests cell proliferation, and triggers apoptosis. The cell cycle components cyclin A, Cdt-1, Cdc6 and geminin are critical regulators of this process and their misregulation results in DNA re-replication in normal and cancer cells. To identify compounds that induce re-replication in normal cells, an image-based assay was used to measure DNA content of nuclei, as detected by the fluorescent DNA binding dye, Hoechst. Cell nuclei were imaged by a fluorescence scanning plate imager and compounds that induce DNA re-replication were identified by the increase of nuclei with elevated fluorescence intensity
For screening, 250 cells in 5 uL/well were dispensed into black clear 1536-well plates (Aurora) using a solenoid-based dispenser. Following transfer of 23 nL compound or DMSO vehicle by a pin tool, the plates were incubated 48 hr at 37 C and 5% CO2. After addition of 1 uL/well Hoescht stain, the plates were incubated 40 min at 37 C, 5% CO2 and total intensity of fluorescent objects (nuclei) were enumerated by an Acumen Explorer Ex3 (TTP LabTech) fluorescence scanning plate imager (405 nm excitation, 500-530 nm emission). Keywords: NIH Roadmap, MLPCN, MLI, MLSMR, qHTS, NCGC, DNA replication, cancer
Potency is read from the fitted curve at half-maximal effect.

Potency, active:
CCCCN(CCCC)CC(O)Cn1c2ccccc2c(=O)c2ccccc21 (stereo not given) 7.31 µM
C#CCNC(=O)C1=C[C@@H](c2ccccc2)[C@H](CCCO)[C@@H](OCC)O1 23.1 µM
CC(C)Cn1c(N)c(C(=O)NCc2cccs2)c2nc3ccccc3nc21 5.17 µM
C=C1c2cccc(OC)c2O[C@H](C(=O)OCC)[C@@H]1CCCCCC 20.6 µM
CC1(C)Cc2c(C#N)c(SCc3nc4ccccc4[nH]3)nc(N3CCOCC3)c2CO1 12.6 µM
CS(=O)(=O)c1sc2nc(-c3ccccc3)cc(-c3ccccc3)c2c1N 11.2 µM
C/C(CC(=O)NCc1ccc(Cl)cc1)=N\NC(=O)COc1ccc(C)cc1Br 14.6 µM
Cc1cc(-c2ccc(C)c(S(=O)(=O)NCCCN(Cc3ccccc3)C(C)C)c2)on1 18.4 µM
CCCSc1nc2sc3c(c2c(=O)n1-c1ccc(OC)cc1)CCN(C)C3 1.84 µM
CC1=C(C)CC(C(=O)NNC(=O)c2csc3c2CCC(C(C)(C)C)C3)C(C(=O)O)C1 (stereo not given) 29.1 µM

re-replication activation, inactive:
COc1cccc(CNC(C)C(=O)Nc2ccc(S(=O)(=O)N3CCCC3)cc2)c1 (stereo not given) -23.3%
COc1ccc(C(=O)N[C@H](C(=O)NCc2ccccc2)C(C)C)cc1 -9.23%
CCn1c(C(O)c2cc(OC)ccc2OC)nc2ccccc21 (stereo not given) -0.993%
CCCCCCCCCCOC(=O)Cn1c(COc2cccc(OC)c2)[n+](C)c2ccccc21 -6.85%
Cc1nnc2n1N=C(c1ccccc1)CS2 -5.77%
COc1ccc(/C=N/NC(=O)c2cc(-c3cccc(C)c3)nc3ccccc23)cc1O -2.6%
C[C@@H]1NS(=O)(=O)c2cc(Cl)ccc2O[C@@H]1c1ccccc1 7.03%
Cc1nc(SCc2ccc(F)cc2)c([N+](=O)[O-])[nH]1 -1.87%
OCCNc1nc(Nc2ccc(Cl)c(Cl)c2)nc2ccccc12 0.218%
CCC(=O)NC(Nc1nc2ccc(C)cc2s1)(C(=O)OC)C(F)(F)F (stereo not given) 2.72%
CCOc1ccccc1NC(=O)CCc1ccc(C)o1 -4.07%
Cc1ccc(COc2ccc(/C=N/NC(=O)CN3CCCCC3)cc2)cc1 0.267%
O=C(CSc1nc2ccccc2c(=O)n1Cc1ccc(F)cc1)NCC1CCCO1 (stereo not given) -1.49%
CCOc1ccc(-n2c(SCC(=O)Nc3cc(C(=O)O)ccc3Cl)nc3ccccc3c2=O)cc1 -13.2%
COc1ccccc1-c1nc(SC)n[nH]1 3.14%
C#CCOCCOCCOCCNc1nc(N2CCN(C(=O)C([C@@H](C)O)n3cc([C@@H](N)CCCCN)nn3)CC2)nc(N2CCN(C(=O)[C@H](CCCCN)n3cc(CN)nn3)CC2)n1 (stereo not given in full) -4.36%
CN(C(=O)c1cccc(NC(=O)Cc2ccc(NC(=O)C3CCN(C(=O)C4CCCCC4)CC3)cc2)c1)C1CCC1 10.8% [at 9.22 µM]
N=C1c2ccccc2-c2ccccc21 -2.91%
CCC(=O)Nc1ccc2nc(C)n(Cc3ccccc3Cl)c(=O)c2c1 -2.2%
Cc1noc(C)c1NC(=O)Nc1ccc2c(c1)C(=O)N([C@H](C)CO)C[C@H](C)[C@@H](CN(C)C(=O)Nc1ccccc1)O2 -0.626%
COc1ccc(Cn2cc(CN3CCS(=O)(=O)N(Cc4ccc(-c5cccc(Cl)c5)cc4)C(C)C3=O)nn2)cc1 (stereo not given) 4.08%
COC(=O)CC(CC(=O)OC)n1cccc1 0.407%
O=S1(=O)CCOC[C@H](Cc2ccccc2)N1Cc1ccccc1Br 1.97%
N#CCCN(C(=O)COC(=O)c1ccc2c(c1)OCCO2)c1ccccc1 -1.2%
COc1cc(OC)cc(C(=O)N[C@H](C(=O)NNC(=O)c2ccc(Br)cc2)C(C)C)c1 3.18%
CC(=O)N1CCc2ccc(N)cc21 0.538%
Cc1ccc(S(=O)(=O)/N=C(/Nc2ccc3[nH]c(=O)[nH]c3c2)c2ccccc2)cc1 -13.2%
CC(C)C[C@H]1CN([C@@H](CC(C)C)CN2CCC[C@@H]2CN2C(=O)C(=O)NC[C@@H]2Cc2ccccc2)C(=O)C(=O)N1CCc1ccccc1 12.5%
O=C1NCC(=O)N(Cc2ccccc2)/C1=C/c1ccccc1 24.2%
COc1ccc(NC(=O)/C(N=Nc2cccc(S(=O)(=O)Nc3ccc(SC(F)F)cc3)c2)=C(\C)O)cc1 -12.2%
O=[N+]([O-])c1cccc2ncccc12 -2.67%
CC(=O)c1ccc(NC(=O)C(C)OC(=O)c2ccc(NS(=O)(=O)c3ccc4[nH]c(=O)[nH]c4c3)cc2)cc1 (stereo not given) -46%
CCN(CC)C(=O)[C@H]1CC(CC(=O)NCc2ccco2)C(=O)N2CCc3c([nH]c4ccccc34)[C@]12C (stereo not given in full) 0.301%
COc1ccc(CC(=O)NC(C)c2ccc(Cl)c(Cl)c2)cc1S(=O)(=O)N1CCOCC1 (stereo not given) 2.95%
CCOC(=O)N(Cc1ccccc1)C1CC1 0.406%
Cc1nc(Cl)cc(N/N=C/c2ccccc2)n1 -0.738%
Nc1nc(-c2ccccc2)cc(-c2ccccc2)n1 -20.8%
O=C(CSc1ncnc2sccc12)NC1CCS(=O)(=O)C1 (stereo not given) 0.0411%
COc1ccc(/C=C/C(=O)OCC(=O)N2CCN(S(=O)(=O)c3ccc(C)cc3C)CC2)cc1OC -1.7%
COc1ccc(-c2cc(C(F)(F)F)nc(NCc3cccnc3)n2)cc1 -5.23%
